Laboratory results: PubChem BioAssay (EPA / NIEHS)
Where “and” joins values, the source holds several entries; their conditions need not be identical. Identical values can stand only once. Records with an inconclusive call do not appear. Calls of active or inactive are those of the source. Rule for the calls, unless noted: active = hit-call score of the fitted dose curve at least 0.9, where 1 is the maximum; inconclusive = response in the unintended direction; inactive = score below 0.9.

Tests used:
PGR (gene 5241) [1] = biological target: PGR (gene 5241) (UniProt P06401); assay: TOX21_PR_LUC_Followup_Agonist: Tox21 HEK293 Progesterone Receptor (PR) Agonism Luciferase Follow-Up Assay (AID 2283937; active = hit-call score of the fitted dose curve at least 0.9, where 1 is the maximum; inactive = score below 0.9)
Summary of the method: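 Agonist mode: reporter cells carrying PR-A and luciferase are treated 16 h with test compounds at 37C. Luciferase induction is measured by luminescence and fitted upward against DMSO.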

PGR (gene 5241) [2] = biological target: PGR (gene 5241) (UniProt P06401); assay: TOX21_PR_LUC_Followup_Antagonist: Tox21 HEK293 Progesterone Receptor (PR) Antagonism Luciferase Follow-Up Assay (AID 2283938);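 note: curve fitted upward as signal gain over DMSO baseline despite antagonist label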
Summary of the method: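 HEK293-PR-A-luc cells, 3,000/well, preincubated 5 h at 37C before compound addition in DMSO; 16 h compound exposure at 37C. ONE-Glo luciferase luminescence read after 30 min at room temperature, fitted relative to DMSO baseline.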

[3] = biological target: T1, Thyroid hormone receptor alpha (Rattus norvegicus) + Thyroid hormone receptor beta (Rattus norvegicus) (UniProt P18113+P63059); assay: TOX21_TR_LUC_GH3_Antagonist_Followup: Tox21 GH3 Thyroid Hormone Receptor Antagonism Luciferase Follow-Up Assay (AID 2283942)
Summary of the method: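 Rat pituitary GH3 cells with a TRα/TRβ-driven luciferase reporter, 5 h attachment, then 15 concentrations (92 uM to 5nM final) plus 1.0 nM T3 agonist, 24 h at 37C/5% CO2. ONE-Glo luminescence; signal change fitted against DMSO baseline.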

THRB (gene 7068) [4] = biological target: THRB (gene 7068) (UniProt P10828); assay: TOX21_TRB_BLA_Antagonist_Followup_ratio: Tox21 Thyroid Hormone Receptor beta Antagonism Beta-lactamase (BLA) Follow-Up Assay, Ratio (AID 2283958)
Summary of the method: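 In this antagonist-mode follow-up, a stably integrated GAL4-TRβ LBD fusion drives a UAS-beta-lactamase reporter in HEK293T cells. Loss of ratio signal relative to DMSO after 18 h treatment indicates activity; parallel CellTiter-Glo flags cytotoxicity.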

[5] = TOX21_TRB_BLA_Antagonist_Followup_viability: Viability Assessment in the Tox21 Thyroid Hormone Receptor beta Antagonism Beta-lactamase (BLA) Follow-Up Assay (AID 2283961)
Summary of the method: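 HEK293T cells with GAL4-human TRβ LBD and UAS-bla reporter, 3,000 cells/well in 2% charcoal-stripped FBS medium; 11-point concentrations in triplicate, 18 h at 37C. Viability from ATP by CellTiter-Glo luminescence, 30 min RT, same plates.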

THRB (gene 7068) [6] = biological target: THRB (gene 7068) (UniProt P10828); assay: TOX21_TRB_COA_Antagonist_Followup_ratio: Tox21 Thyroid Hormone Receptor beta Antagonism through Coactivator Recruitment Follow-Up Assay, Ratio (AID 2283967)
Summary of the method: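 Cell-free TR-FRET coactivator recruitment with GST-tagged TRβ LBD (5.0 nM) and fluorescein-labeled SRC-2 peptide (200 nM) detected by terbium anti-GST antibody (2 nM). The 520:495 nm emission ratio was normalized to DMSO (0%) and T3 (100%).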

[7] = biological target: Retinoic acid receptor RXR-alpha (Homo sapiens) (UniProt P19793); assay: TOX21_TR_RXR_BLA_Antagonist_Followup_ratio: Tox21 Thyroid Hormone Receptor beta Retinoid X Receptor alpha (RXRa) Antagonism Beta-lactamase (BLA) Follow-Up Assay, Ratio (AID 2283972)
Summary of the method: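 RXRa-UAS-bla HEK293T cells, 2,500/well in phenol red-free DMEM with 2% charcoal-stripped FBS, 5 h attachment, then compounds (11 concentrations, triplicate) for 16 h at 37C; FRET-B/GCCF4-AM substrate 2 h RT; 460:530 nm ratio, loss of signal vs DMSO.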

[8] = TOX21_TR_RXR_BLA_Antagonist_Followup_viability: Viability Assessment in the Tox21 Thyroid Hormone Receptor beta Retinoid X Receptor alpha (RXRa) Antagonism Beta-lactamase (BLA) Follow-Up Assay (AID 2283979)
Summary of the method: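 RXRa-UAS-bla HEK293T cells seeded 2,500/well in phenol red-free DMEM with 2% charcoal-stripped FBS, attached 5 h, then exposed to compounds at 11 concentrations in triplicate for 16 h at 37C/5% CO2. Viability read by CellTiter-Glo ATP luminescence; bidirectional fit versus DMSO.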

[9] = biological target: Nucleoli Translocation, AR (gene 367) (UniProt P10275); assay: UPITT_HCI_U2OS_AR_TIF2_Nucleoli_Antagonist: University of Pittsburgh U2OS Androgen Receptor-Transcriptional Intermediary Factor 2 (AR-TIF2) Antagonism High Content Imaging Assay for Nucleoli Translocation (AID 2283997)
Summary of the method: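 U2OS cells expressing RFP-tagged human AR and GFP-tagged TIF2 were imaged by high-content fluorescence microscopy for red AR signal in the nucleolar region. Compounds were screened at 20 uM final (0.2% DMSO), with activity fitted relative to DHT as baseline.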

[10] = biological target: Nucleoli Translocation, AR (gene 367) (UniProt P10275); assay: UPITT_HCI_U2OS_AR_TIF2_Nucleoli_Agonist: University of Pittsburgh U2OS Androgen Receptor-Transcriptional Intermediary Factor 2 (AR-TIF2) Agonism High Content Imaging Assay for Nucleoli Translocation (AID 2283998)
Summary of the method: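 U2OS cells expressing RFP-tagged human AR and GFP-tagged TIF2; red fluorescence in nucleoli quantified by high-content imaging. Primary screen at 20 uM final (0.2% DMSO); concentration-response 0.195–50 uM (0.5% DMSO), fitted upward versus DMSO.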

[11] = biological target: T1, Thyroid hormone receptor alpha (Rattus norvegicus) + Thyroid hormone receptor beta (Rattus norvegicus); assay: TOX21_TR_LUC_GH3_Agonist_Followup: Tox21 GH3 Thyroid Hormone Receptor Agonism Luciferase Follow-Up Assay (AID 2283939)
Summary of the method: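 Rat GH3 cells (1,500/well) in serum-free assay medium, treated with 15-point series, 92 uM to 5 nM final, for 24 h at 37C. Luciferase via ONE-Glo luminescence; gain of signal fitted against DMSO, T3 positive control.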

THRA (gene 7067) = THRA (gene 7067) (UniProt P10827); assay: TOX21_TRA_COA_Agonist_Followup_ratio: Tox21 Thyroid Hormone Receptor alpha Agonism through Coactivator Recruitment Follow-Up Assay, Ratio (AID 2283948; active = hit-call score of the fitted dose curve at least 0.9, where 1 is the maximum; inactive = score below 0.9)
Summary of the method: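 Cell-free TR-FRET: GST-tagged TRα LBD (2.5 nM) with 0.10% BSA and compound, then fluorescein-SRC-2 peptide (200 nM) and Tb-anti-GST antibody (2 nM). Readout 520:495 nm ratio (ex 340 nm), normalized to DMSO (0%) and T3 (100%).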

THRB (gene 7068) [12] = biological target: THRB (gene 7068) (UniProt P10828); assay: TOX21_TRB_BLA_Agonist_Followup_ratio: Tox21 Thyroid Hormone Receptor beta Agonism Beta-lactamase (BLA) Follow-Up Assay, Ratio (AID 2283954)
Summary of the method: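 Human TRβ LBD–GAL4 DBD fusion in GeneBLAzer UAS-bla HEK293T cells; 11 concentrations in triplicate, 18 h at 37°C/5% CO2, T3 as agonist control. CCF4-AM substrate 2 h at room temperature; 460:530 nm ratio fitted for gain of signal versus DMSO.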

[13] = TOX21_TRB_BLA_Agonist_Followup_viability: Viability Assessment in the Tox21 Thyroid Hormone Receptor beta Agonism Beta-lactamase (BLA) Follow-Up Assay (AID 2283956)
Summary of the method: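 TRb-bla HEK293T cells (GAL4-DBD/human TRb LBD) in 2% charcoal-stripped FBS medium were exposed 18 h at 37C to 11 concentrations in triplicate. CellTiter-Glo ATP luminescence was read after 30 min at room temperature, with bidirectional fitting against DMSO.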

THRB (gene 7068) [14] = biological target: THRB (gene 7068) (UniProt P10828); assay: TOX21_TRB_COA_Agonist_Followup_ratio: Tox21 Thyroid Hormone Receptor beta Agonism through Coactivator Recruitment Follow-Up Assay, Ratio (AID 2283963; active = hit-call score of the fitted dose curve at least 0.9, where 1 is the maximum; inactive = score below 0.9)
Summary of the method: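 Cell-free TR-FRET coactivator recruitment: GST-tagged TRβ LBD (5.0 nM) with 0.10% BSA incubated with compound, then fluorescein-SRC-2 peptide (200 nM) and Tb-anti-GST antibody (2 nM) added. 520:495 nm ratio normalized to DMSO (0%) and T3 (100%).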

[15] = biological target: Retinoic acid receptor RXR-alpha (Homo sapiens) (UniProt P19793); assay: TOX21_TR_RXR_BLA_Agonist_Followup_ratio: Tox21 Thyroid Hormone Receptor beta Retinoid X Receptor alpha (RXRa) Agonism Beta-lactamase (BLA) Follow-Up Assay, Ratio (AID 2283968)
Summary of the method: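 This follow-up tests whether responses seen in the TR GH3 luciferase agonist screen are specific, using a GAL4-driven beta-lactamase reporter for RXRa in HEK293T cells. Compound exposure lasts 16 h; signal is the cleaved/uncleaved substrate ratio.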

[16] = TOX21_TR_RXR_BLA_Agonist_Followup_viability: Viability Assessment in the Tox21 Thyroid Hormone Receptor beta Retinoid X Receptor alpha (RXRa) Agonism Beta-lactamase (BLA) Follow-Up Assay (AID 2283970)
Summary of the method: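 In qHTS format, RXRa-bla HEK293T cells (2,500/well) received compound for 16h. ATP content was then measured with CellTiter-Glo, and responses were fitted bidirectionally relative to DMSO controls.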

DIO1 (gene 1733) = assay: CCTE_GLTED_hDIO1: CCTE's human Deiodinase 1 (DIO1) Inhibition Assay, Great Lakes Toxicology and Ecology Division (GLTED) Lab (AID 2283987);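 note: isolated human DIO1 enzyme in a cell-free setup rather than cells; enzyme activity read as free iodide liberated from substrate via Sandell-Kolthoff colorimetry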
Summary of the method: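 Cell-free human DIO1 enzyme incubated 3 h with test chemical; iodide freed from substrate then measured by Sandell-Kolthoff absorbance. Run in triplicate; loss of signal relative to DMSO taken as inhibition.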

Chain of THRB (gene 7068) (P10828 whole entry, looked up, the tested form may be a part): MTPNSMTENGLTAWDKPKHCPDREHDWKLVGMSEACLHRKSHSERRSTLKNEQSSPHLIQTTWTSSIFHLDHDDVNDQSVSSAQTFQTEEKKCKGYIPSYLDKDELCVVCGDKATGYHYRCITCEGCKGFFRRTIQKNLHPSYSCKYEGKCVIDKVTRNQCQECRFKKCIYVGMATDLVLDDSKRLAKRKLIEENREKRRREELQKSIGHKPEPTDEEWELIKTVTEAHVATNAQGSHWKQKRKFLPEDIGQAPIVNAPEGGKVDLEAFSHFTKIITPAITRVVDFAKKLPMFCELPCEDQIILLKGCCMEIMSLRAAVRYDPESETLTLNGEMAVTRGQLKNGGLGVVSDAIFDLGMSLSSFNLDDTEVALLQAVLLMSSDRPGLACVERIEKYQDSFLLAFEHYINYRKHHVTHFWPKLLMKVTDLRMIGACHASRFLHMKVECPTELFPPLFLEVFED
Chain of Nucleoli Translocation, AR (gene 367) (P10275 whole entry, looked up): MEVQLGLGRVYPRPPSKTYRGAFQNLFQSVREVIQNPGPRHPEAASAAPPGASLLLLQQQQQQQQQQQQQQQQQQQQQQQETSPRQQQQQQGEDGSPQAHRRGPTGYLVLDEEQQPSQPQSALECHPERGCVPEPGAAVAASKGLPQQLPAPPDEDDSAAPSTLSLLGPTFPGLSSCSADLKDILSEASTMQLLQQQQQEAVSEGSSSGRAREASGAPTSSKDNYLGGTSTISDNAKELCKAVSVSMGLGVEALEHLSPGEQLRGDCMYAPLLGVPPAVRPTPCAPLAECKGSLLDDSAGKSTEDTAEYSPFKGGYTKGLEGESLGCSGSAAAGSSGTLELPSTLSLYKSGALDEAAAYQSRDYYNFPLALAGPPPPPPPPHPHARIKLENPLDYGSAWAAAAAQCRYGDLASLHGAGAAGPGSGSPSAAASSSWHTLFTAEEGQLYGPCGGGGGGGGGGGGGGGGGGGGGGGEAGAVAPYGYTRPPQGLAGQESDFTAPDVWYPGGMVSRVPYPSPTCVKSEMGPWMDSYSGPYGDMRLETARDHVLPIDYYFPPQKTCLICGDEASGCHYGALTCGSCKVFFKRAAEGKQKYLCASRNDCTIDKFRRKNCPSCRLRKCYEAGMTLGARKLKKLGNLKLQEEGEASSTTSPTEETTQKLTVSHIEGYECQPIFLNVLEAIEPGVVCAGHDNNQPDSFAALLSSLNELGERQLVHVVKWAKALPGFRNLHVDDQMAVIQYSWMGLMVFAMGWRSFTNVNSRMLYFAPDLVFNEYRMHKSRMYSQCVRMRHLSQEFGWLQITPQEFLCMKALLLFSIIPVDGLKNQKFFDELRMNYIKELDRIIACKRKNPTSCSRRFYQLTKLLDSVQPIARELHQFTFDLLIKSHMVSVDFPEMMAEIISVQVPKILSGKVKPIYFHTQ
Chain of Retinoic acid receptor RXR-alpha (Homo sapiens) (P19793 whole entry, looked up, the tested form may be a part): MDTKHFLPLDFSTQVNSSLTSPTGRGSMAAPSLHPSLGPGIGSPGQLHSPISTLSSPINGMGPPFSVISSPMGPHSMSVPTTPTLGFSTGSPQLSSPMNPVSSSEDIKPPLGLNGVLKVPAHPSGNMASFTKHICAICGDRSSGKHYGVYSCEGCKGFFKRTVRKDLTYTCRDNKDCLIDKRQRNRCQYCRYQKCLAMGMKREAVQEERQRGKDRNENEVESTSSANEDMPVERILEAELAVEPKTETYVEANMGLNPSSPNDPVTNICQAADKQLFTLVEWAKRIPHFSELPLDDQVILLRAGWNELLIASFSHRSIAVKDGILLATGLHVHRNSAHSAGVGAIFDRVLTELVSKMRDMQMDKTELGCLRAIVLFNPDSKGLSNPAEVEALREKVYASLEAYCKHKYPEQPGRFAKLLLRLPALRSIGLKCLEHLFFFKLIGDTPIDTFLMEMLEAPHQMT
Chain of PGR (gene 5241) (P06401 whole entry, looked up): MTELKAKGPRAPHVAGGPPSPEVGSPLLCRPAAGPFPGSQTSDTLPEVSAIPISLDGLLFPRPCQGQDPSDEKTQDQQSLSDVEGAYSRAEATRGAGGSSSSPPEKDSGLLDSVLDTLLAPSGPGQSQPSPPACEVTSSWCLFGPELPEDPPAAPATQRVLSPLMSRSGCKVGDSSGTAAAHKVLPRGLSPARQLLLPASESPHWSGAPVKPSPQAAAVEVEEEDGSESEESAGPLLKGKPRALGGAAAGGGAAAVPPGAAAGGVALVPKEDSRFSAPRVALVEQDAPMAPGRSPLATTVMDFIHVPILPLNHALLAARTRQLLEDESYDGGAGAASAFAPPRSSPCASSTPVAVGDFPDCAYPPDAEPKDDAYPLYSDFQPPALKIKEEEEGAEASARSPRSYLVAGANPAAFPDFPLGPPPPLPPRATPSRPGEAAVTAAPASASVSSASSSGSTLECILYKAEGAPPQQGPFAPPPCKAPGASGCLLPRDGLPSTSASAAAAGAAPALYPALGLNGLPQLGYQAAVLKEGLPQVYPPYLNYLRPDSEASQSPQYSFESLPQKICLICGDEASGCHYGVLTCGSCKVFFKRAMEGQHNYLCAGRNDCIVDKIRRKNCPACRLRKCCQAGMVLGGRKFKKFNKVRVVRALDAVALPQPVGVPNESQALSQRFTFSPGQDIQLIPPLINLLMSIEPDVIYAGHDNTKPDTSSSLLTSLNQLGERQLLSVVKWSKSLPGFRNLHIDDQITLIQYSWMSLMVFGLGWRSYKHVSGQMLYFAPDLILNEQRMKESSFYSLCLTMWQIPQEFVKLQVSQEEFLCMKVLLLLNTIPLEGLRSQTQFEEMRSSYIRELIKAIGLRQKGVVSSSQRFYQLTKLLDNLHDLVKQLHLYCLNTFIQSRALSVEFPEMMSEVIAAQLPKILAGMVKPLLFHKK
T1 sequence (P63059 whole entry, looked up): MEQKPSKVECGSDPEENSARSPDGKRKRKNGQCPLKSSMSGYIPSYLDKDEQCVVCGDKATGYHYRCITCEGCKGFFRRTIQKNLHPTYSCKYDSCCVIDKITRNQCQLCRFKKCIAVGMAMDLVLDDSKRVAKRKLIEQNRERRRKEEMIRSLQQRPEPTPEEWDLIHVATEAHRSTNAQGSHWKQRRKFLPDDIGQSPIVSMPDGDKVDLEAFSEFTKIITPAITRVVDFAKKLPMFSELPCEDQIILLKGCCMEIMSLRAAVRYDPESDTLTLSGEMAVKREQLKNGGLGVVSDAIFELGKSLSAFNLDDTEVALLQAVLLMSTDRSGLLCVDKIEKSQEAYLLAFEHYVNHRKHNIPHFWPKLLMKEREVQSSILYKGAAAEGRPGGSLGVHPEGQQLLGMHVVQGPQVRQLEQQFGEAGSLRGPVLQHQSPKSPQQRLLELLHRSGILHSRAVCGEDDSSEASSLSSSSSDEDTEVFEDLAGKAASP
T1 sequence (P18113 whole entry, looked up): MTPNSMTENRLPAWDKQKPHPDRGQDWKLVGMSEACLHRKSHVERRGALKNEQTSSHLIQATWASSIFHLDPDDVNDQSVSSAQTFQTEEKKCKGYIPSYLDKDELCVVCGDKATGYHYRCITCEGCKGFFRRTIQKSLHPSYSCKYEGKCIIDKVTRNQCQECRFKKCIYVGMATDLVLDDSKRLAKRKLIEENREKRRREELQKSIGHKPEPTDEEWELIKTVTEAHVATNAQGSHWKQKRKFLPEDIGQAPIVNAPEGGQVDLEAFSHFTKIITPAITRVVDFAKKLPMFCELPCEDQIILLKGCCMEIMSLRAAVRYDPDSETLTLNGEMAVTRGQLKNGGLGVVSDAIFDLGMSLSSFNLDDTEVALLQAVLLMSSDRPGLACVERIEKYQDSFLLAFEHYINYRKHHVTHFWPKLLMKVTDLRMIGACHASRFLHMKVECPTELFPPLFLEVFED
Chain of THRA (gene 7067) (P10827 whole entry, looked up, the tested form may be a part): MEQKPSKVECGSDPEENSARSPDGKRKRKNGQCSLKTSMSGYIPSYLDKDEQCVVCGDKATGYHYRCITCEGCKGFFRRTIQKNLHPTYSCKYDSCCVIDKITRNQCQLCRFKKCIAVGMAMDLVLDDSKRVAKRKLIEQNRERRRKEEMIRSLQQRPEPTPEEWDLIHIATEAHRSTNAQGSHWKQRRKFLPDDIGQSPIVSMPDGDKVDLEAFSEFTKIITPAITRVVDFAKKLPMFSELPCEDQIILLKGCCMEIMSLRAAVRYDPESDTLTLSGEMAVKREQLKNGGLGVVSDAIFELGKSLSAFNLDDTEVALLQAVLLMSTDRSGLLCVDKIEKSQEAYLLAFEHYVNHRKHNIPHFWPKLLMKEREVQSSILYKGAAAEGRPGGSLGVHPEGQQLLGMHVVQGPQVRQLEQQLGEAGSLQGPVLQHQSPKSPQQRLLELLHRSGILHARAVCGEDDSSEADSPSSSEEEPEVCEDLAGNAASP

In the case of `CO/N=C(/C(=O)OC)c1ccccc1COc1ccccc1C`, the outcome (PGR (gene 5241) [1]) was “inactive”, the AC50 (PGR (gene 5241) [2]) was 31.5 µM (active) and the AC50 [3] was 9.33 µM (active). For the same compound, the AC50 (THRB (gene 7068) [4]) was 23.1 µM (active), the outcome [5] was “inactive” and the outcome (THRB (gene 7068) [6]) was “inactive”. The outcome [7] was “inactive”, the outcome [8] was “inactive” and the outcome [9] was “inactive”. For the same compound, the outcome [10] was “inactive”.
With `CCCCC(CC)COP(=O)(Oc1ccccc1)Oc1ccccc1` (configuration not stated) the outcome [9] was “inactive” and the outcome [10] was “inactive”.
In the case of `ClC(Cl)=C(c1ccc(Cl)cc1)c1ccccc1Cl`, the AC50 [9] was 50 µM (active) and 9.92 µM (active) and the outcome [10] was “inactive”.
With `CC(C)(C)N(NC(=O)c1ccc(Cl)cc1)C(=O)c1ccccc1` the outcome [9] was “inactive” and the outcome [10] was “inactive”.
With `CC1(C)CN=C(NN=C(/C=C/c2ccc(C(F)(F)F)cc2)/C=C/c2ccc(C(F)(F)F)cc2)NC1` the AC50 [9] was 9.92 µM (active) and the outcome [10] was “inactive”.
For `CCC1(c2ccccc2)C(=O)N=C(O)NC1=O` (configuration not stated), the outcome [11] was “inactive”, the outcome (THRA (gene 7067)) was “inactive” and the outcome (THRB (gene 7068) [12]) was “inactive”. For the same compound, the outcome [13] was “inactive”, the outcome (THRB (gene 7068) [14]) was “inactive” and the outcome [15] was “inactive”. For the same compound, the outcome [16] was “inactive”.
In the case of `O=P(OCC(Br)CBr)(OCC(Br)CBr)OCC(Br)CBr` (configuration not stated), the outcome [9] was “inactive” and the outcome [10] was “inactive”.
For `Clc1ccc(Oc2ccccc2)cc1`, the outcome [9] was “inactive”.
For `O=c1ssc(Cl)c1Cl`, the AC50 (DIO1 (gene 1733)) was 0.149 µM (active).
In the case of `CCCCCCCc1ccc(O)cc1`, the AC50 (DIO1 (gene 1733)) was 77 µM (active), the AC50 [9] was 60.7 µM (active) and the AC50 [10] was 19.2 µM (active).
